# The OligoGym collection
# Target: HHATL
# Assay: pooled miR-30 sensor sort-seq; sequence = guide strand
# Details: shRNA
# Note: reference of the scale not given here.
row,Sequence,sensor-assay potency score (higher = more potent)
1,TTTGGGGCAACCATCGTGCAGA,-0.825
2,TTGAGCAGGTCAGCTAAGGAGT,-0.763
3,TAGAGTGCGGTGATGCACTTGG,0.641
4,TTGGCGAACTTGAGGTCGCTGG,-0.951
5,TACACATATTTGCAAAGCCAGT,-1.98
6,TTGTACATGATGATGGCCCAGA,-0.478
7,ATATTTGCAAAGCCAGTCGTTG,-0.866
8,TTAGCAAACAGCACATGTCCGG,-0.577
9,TCAGCCACATCCATCTTCCGGC,-0.0987
10,TAGCAAACAGCACATGTCCGGA,-0.627

# Target: HIC1
# Assay: as above
# Details: shRNA
row,Sequence,sensor-assay potency score (higher = more potent)
1,TTGTAGCTCTTGTCGCACGACG,-1.22
2,TTCTTGGACAGGTCCAGGCCAC,-0.94
3,TTGTCGCACGACGCGCAGCGGT,-1.62
4,TTGTAGTCGTCGCCGTCGCCGC,-1.19
5,TTGCGTTGCTGTGCGAACTTGC,-0.297
6,ATCGTGTCCAGCATCGTCTGCC,-0.128
7,TGCTCTTGTAGTCGTCGCCGTC,-0.864
8,TAGTCGTCGCCGTCGCCGCCCG,-0.822
9,TACAGCTCGGCGCAGTGCGTGT,-1.35
10,TGAGGTTGCGTTGCTGTGCGAA,-0.814
11,TTCAGCTGCTCAGAGCTGGGGA,-0.306
